Consider 13 molecules from ChEMBL document CHEMBL1157539, “Thousands of chemical starting points for antimalarial lead identification” (Nature, 2010).

The assay relates to HepG2. The assay can be described thus: GSK_TCMDC: Percent inhibition of human HepG2 cell line. Test compounds present at 10uM. Format: functional.
As a reminder, the Inhibition is the drop in the measured response relative to a control, in per cent. Read a high Inhibition as strong suppression. For `Cc1ccc2c(c1)nc(N)n2C[C@H](O)c1ccccc1`, the Inhibition was 0%.
In the case of `CS(=O)(=O)CCNC(=O)c1ccc(-c2cc3c(Nc4ccc5c(cnn5Cc5ccccc5)c4)ncnc3cn2)o1.Cl` it was 6%; in that of `CN1CCN(CCCN(Cc2csc(-c3ccc(CNCc4ccccc4)cc3)n2)C(=O)Nc2ccc3ccccc3c2)CC1.O=C(O)C(F)(F)F`, 12%.
For `Cc1cc(NCCc2ccccc2)nc(NC(=N)Nc2cccc(F)c2)n1` the value was 0%; for `O=C(Cn1c(CCc2cccc(F)c2F)cc(=O)c2cccnc21)N(CCn1ccnc1)Cc1ccc(-c2ccc(C(F)(F)F)cc2)cc1`, 39%; for `OC(CNc1ccnc(Nc2cccc(Cl)c2)n1)c1cccc(C(F)(F)F)c1` (stereo not drawn), 11%.
In the case of `Nc1ncc(-c2cn[nH]c2)cc1-c1nc2ccc(Cl)cc2[nH]1` it was 46%; in that of `O=C1NC(c2ccc(N3CCCCCC3)cc2)Nc2ccccc21` (stereo not drawn), 19%.
For `O=C(O)C(F)(F)F.c1ccc(CNCc2cccc(-c3csc(-c4nc5ccccc5[nH]4)c3)c2)cc1`, the Inhibition is 24%.
`CCCNC(=O)c1ccnc(-c2ccc(CNC3Cc4ccccc4C3)cc2)c1.O=C(O)C(F)(F)F` displayed an Inhibition of 24%.
In the case of `COc1ccc(CN2CCCN(Cc3cccc(C(=O)Nc4ccc(C)c(F)c4)c3)CC2)cc1.O=C(O)C(F)(F)F` it was 49%; in that of `COc1ccc(CN2CCC(NCc3cccc(-n4ccnc4)c3)CC2)cc1.O=C(O)C(F)(F)F`, 10%; in that of `Cc1[nH]c2ccc(NS(C)(=O)=O)cc2c1C1CCN(CCC2CCN(C(=O)/C=C/c3ccc(Cl)c(Cl)c3)CC2)CC1`, 23%.
